Experimental findings from article PMC5540273 (PLoS ONE, 2017) are described below.

Structures are written as SMILES. Several values for one entry are separate records, joined by “and”; a condition that tells them apart may be missing. Identical values can stand only once. Like-named read-outs stand apart in the source and are kept apart here.

The subject of one assay is AAK1. Conditions: n = 1.
The next assay has as its system ABL1-nonphosphorylated. Conditions: concentration: 1 μM, replicates: in singlicate; n = 1.
The subject of the next assay is ABL1-phosphorylated. The settings on record: concentration: 1 μM, replicates: in singlicate; n = 1.
In the next assay the test system is ABL2. Conditions: n = 1.
Another assay relates to ACVR1B. The settings on record: concentration: 1 μM, replicates: in singlicate; n = 1.
The next assay relates to ACVR1. The settings on record: n = 1.
Another assay has as its system ACVR2A. The settings on record: concentration: 1 μM, replicates: in singlicate; n = 1.
The mark [1] stands for this setting: concentration: 1 μM, replicates: in singlicate.
Where [2] appears, read: concentration: 1 μM,replicates: in singlicate, 1 µM.
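Note: KINOMEscan kinase panel screen.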

As for `Cc1cccc(-c2nc(Nc3ccncc3)c3ccccc3n2)n1` [GW855857], the “%Inh” value in the assay on AAK1 (setting [1]) is reported as 2%; in the assay with ABL1-nonphosphorylated, 39%; in the assay on ABL1-phosphorylated, 28%; in the assay on ABL2 (setting [1]) it was 22%; with ACVR1B, 94.3%; in the assay with ACVR1 (setting [1]), 15%. Further, the “%Inh” value with ACVR2A is listed as 24%.
With `O=C(Nc1ccc2c(c1)OCO2)NC1CCN(c2ccnc(Nc3ccc(F)cc3)n2)C1` (stereo not shown) [GSK1379724], the “%Inh” value was determined as 12% in the assay on AAK1 (setting [1]); 0% with ABL1-nonphosphorylated; 0% with ABL1-phosphorylated; 9% in the assay on ABL2 (setting [1]); 0% in the assay with ACVR1B; 0% with ACVR1 (setting [1]). For the same molecule, the “%Inh” value in the assay on ACVR2A is 0%.
Consider `O=C(Nc1n[nH]c2cc(-c3cccc(F)c3F)ccc12)C1CC1` [SB-733894], for which the “%Inh” value turned out to be 100% in the assay with AAK1 (setting [1]); 45% in the assay on ABL1-nonphosphorylated; 40% with ABL1-phosphorylated; 0% in the assay with ABL2 (setting [1]); 21% in the assay on ACVR1B; 24% in the assay on ACVR1 (setting [1]). For the same molecule, in the assay on ACVR2A, the “%Inh” value was 17%.
As for `Cl.c1ccc(-c2n[nH]cc2-c2ccnc(-c3ccc(CN4CCOCC4)cc3)c2)nc1` [GW776245], the “%Inh” value in the assay with AAK1 (setting [1]) is 25%; in the assay on ABL1-nonphosphorylated, 62%; in the assay with ABL1-phosphorylated it was 61%; with ABL2 (setting [1]), 0%; in the assay with ACVR1B, 80%; in the assay on ACVR1 (setting [1]), 7%. Moreover, the “%Inh” value with ACVR2A is reported as 11%.
On to `COc1cc2ncnc(Nc3ccc4nc(-c5ccccc5)[nH]c4c3)c2cc1OC.Cl` [GW282450], for which the “%Inh” value came to 6% in the assay on AAK1 (setting [1]); 0% with ABL1-nonphosphorylated; 0% in the assay with ABL1-phosphorylated; 5% with ABL2 (setting [1]); 0% with ACVR1B; 0% in the assay on ACVR1 (setting [1]). The “%Inh” value in the assay with ACVR2A is 0%.
As to `COc1cccc(-c2cc(-c3c[nH]nc3-c3ccccn3)ccn2)c1` [GW680338], the “%Inh” value with AAK1 (setting [1]) was 4%; in the assay with ABL1-nonphosphorylated, 0%; in the assay on ABL1-phosphorylated it was 3%; in the assay on ABL2 (setting [1]), 0%; with ACVR1B, 50%; with ACVR1 (setting [1]), 24%. In addition, the “%Inh” value in the assay on ACVR2A was 9%.
With `COc1cc2ncn(-c3cc(OCC4CCCO4)c(C(N)=O)s3)c2cc1OC` (stereo not shown) [GSK204607], the “%Inh” value was determined as 17% with AAK1 (setting [1]); 0% in the assay with ABL1-nonphosphorylated; 0% in the assay on ABL1-phosphorylated; 0% in the assay on ABL2 (setting [1]); 0% in the assay on ACVR1B; 46% with ACVR1 (setting [1]). Also, the “%Inh” value with ACVR2A is 0%.
As to `Cc1cc(N2Cc3ccccc3C2)nc(Nc2ccc(S(=O)(=O)N3CCOCC3)cc2)n1.Cl` [GSK1669917], the “%Inh” value in the assay on AAK1 (setting [1]) is reported as 1%; in the assay with ABL1-nonphosphorylated, 0%; in the assay on ABL1-phosphorylated, 0%; in the assay with ABL2 (setting [1]), 0%; in the assay on ACVR1B, 0%; with ACVR1 (setting [1]), 2%. The “%Inh” value in the assay with ACVR2A is 0%.
`COc1ccc(Nc2nccc(-c3cccc(NC(=O)c4cc5cc(F)ccc5[nH]4)c3)n2)cc1` [GSK1229782]: the “%Inh” value in the assay with AAK1 (setting [1]) was 47%; with ABL1-nonphosphorylated it was 85%; with ABL1-phosphorylated it was 78%; in the assay on ABL2 (setting [1]) it was 53%; in the assay with ACVR1B, 0%; in the assay on ACVR1 (setting [1]) it was 9%. For the same molecule, the “%Inh” value in the assay on ACVR2A amounted to 13%.
Regarding `Clc1cc(Cl)cc(Nc2ccnc(Nc3cc(Cl)cc(Cl)c3)n2)c1` [GSK175726], the “%Inh” value in the assay with AAK1 (setting [1]) amounted to 0%; in the assay with ABL1-nonphosphorylated, 68%; with ABL1-phosphorylated, 51%; in the assay with ABL2 (setting [1]) it was 29%; in the assay on ACVR1B, 28%; in the assay with ACVR1 (setting [1]), 58%. For the same molecule, the “%Inh” value with ACVR2A came out at 0%.
For `COC(=O)c1c(-c2ccccc2)c2cc(C(=O)O)ccc2c(=O)n1Cc1ccccc1`, the “%Inh” value turned out to be 3% in the assay on AAK1 (setting [1]); 77% in the assay on ABL1-nonphosphorylated; 7% in the assay with ABL1-phosphorylated; 7% with ABL2 (setting [1]); 9% in the assay on ACVR1B; 0% with ACVR1 (setting [1]). Also, the “%Inh” value in the assay with ACVR2A turned out to be 36%.
For the molecule `Fc1cc(Cl)ccc1Nc1ccnc2cc(I)ccc12` [GW551191], the “%Inh” value turned out to be 11% in the assay with AAK1 (setting [1]); 22% in the assay with ABL1-nonphosphorylated; 26% in the assay with ABL1-phosphorylated; 29% in the assay with ABL2 (setting [1]); 0% in the assay with ACVR1B; 54% in the assay with ACVR1 (setting [1]). The “%Inh” value in the assay with ACVR2A was determined as 0%.
Take `Nc1nc(-c2nccs2)c(-c2ccnc3ccccc23)s1` [GW693542]: the “%Inh” value in the assay with AAK1 (setting [1]) is listed as 8%; in the assay with ABL1-nonphosphorylated, 0%; with ABL1-phosphorylated, 6%; with ABL2 (setting [1]), 15%; with ACVR1B, 14%; in the assay on ACVR1 (setting [1]) it was 10%. Moreover, the “%Inh” value with ACVR2A amounted to 0%.
With `O=C1NC(=O)C(N2CCc3ccccc32)=C1c1ccccc1Cl` [SB-373598], the “%Inh” value worked out at 7% with AAK1 (setting [1]); 12% in the assay on ABL1-nonphosphorylated; 97.7% in the assay with ABL1-phosphorylated; 15% in the assay on ABL2 (setting [1]); 35% with ACVR1B; 27% in the assay with ACVR1 (setting [1]). Moreover, the “%Inh” value in the assay on ACVR2A is recorded as 25%.
Regarding `Cc1c(O)cccc1Nc1ccnc2ccc(C(F)(F)F)cc12.Cl` [GW466413], the “%Inh” value in the assay on AAK1 (setting [1]) amounted to 0%; with ABL1-nonphosphorylated it was 42%; in the assay with ABL1-phosphorylated, 70%; in the assay on ABL2 (setting [1]) it was 43%; in the assay with ACVR1B, 0%; with ACVR1 (setting [1]), 73%. The “%Inh” value in the assay on ACVR2A is 13%.
For the molecule `Cc1cccc(-c2nc(C)cc(Nc3ccncc3)n2)n1` [GSK257997], the “%Inh” value with AAK1 (setting [1]) worked out at 99.8%; with ABL1-nonphosphorylated it was 0%; in the assay with ABL1-phosphorylated, 0%; in the assay on ABL2 (setting [1]), 6%; with ACVR1B, 78%; with ACVR1 (setting [1]), 15%. The “%Inh” value in the assay with ACVR2A is recorded as 0%.
`Cl.Oc1ccc(-c2nc(-c3ccccc3)[nH]c2-c2ccncc2)cc1` [SB-428218]: the “%Inh” value with AAK1 (setting [1]) came to 7%; in the assay with ABL1-nonphosphorylated, 72%; in the assay with ABL1-phosphorylated it was 56%; in the assay on ABL2 (setting [1]), 30%; with ACVR1B, 0%; in the assay on ACVR1 (setting [1]) it was 7%. Besides, the “%Inh” value in the assay on ACVR2A was determined as 0%.
With `CSc1nn2c(=O)cc(N3CCOCC3)nc2n1Cc1cccc(C(F)(F)F)c1C` [GSK2363608], the “%Inh” value in the assay with AAK1 (setting [2]) was 3% and 25%; with ABL1-nonphosphorylated, 0%; in the assay with ABL1-phosphorylated, 0%; with ABL2 (setting [2]) it was 5% and 17%; in the assay with ACVR1B it was 0%; in the assay with ACVR1 (setting [2]), 0% and 14%. Also, the “%Inh” value in the assay with ACVR2A is recorded as 0%.
On to `Cl.NC(=O)c1cccc(Nc2nccc(Nc3ccc(Oc4cccc(Cl)c4)c(Cl)c3)n2)c1` [GW659008], for which the “%Inh” value in the assay with AAK1 (setting [1]) stood at 14%; in the assay with ABL1-nonphosphorylated it was 0%; in the assay on ABL1-phosphorylated, 0%; with ABL2 (setting [1]), 20%; in the assay on ACVR1B, 0%; with ACVR1 (setting [1]), 29%. Moreover, the “%Inh” value with ACVR2A worked out at 0%.
